This note sets out measurements from PubChem BioAssay (NCATS).

Inconclusive results are not listed. Activity calls are given as the source filed them. Calls follow the shape of the dose curve; as a rule, active = well fitted cell-killing curve with a large enough effect; inconclusive = small, poorly fitted or top-dose-only effect, or effect the other way; inactive = no such curve, though single readings can be large or run the other way.
Potency is read from the fitted curve at half-maximal effect.

The assay is described as follows: Quantitative High-Throughput drug screen in 47 multiple myeloma cell lines against the NCATS MIPE library collection: PE2_PLB cell viability assay (AID 1919869). Also: nearly all actives have a fitted effect of over 35% in size. Conditions: PE2_PLB myeloma cells viability, ATP luminescence, 48 h; series mostly up to 45.8 µM. The essentials:
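Cells were exposed to library compounds for 48 hours, after which ATP was measured by CellTiter-Glo. Signal was taken as median relative luminescence units.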
Regarding `C#Cc1cccc(Nc2ncnc3cc(OC)c(OCCCCCCC(=O)NO)cc23)c1`, the Potency was 93.5 nM (active).

Consider `CCC1=C[C@@H]2CN(C1)Cc1c([nH]c3ccccc13)[C@@](C(=O)OC)(c1cc3c(cc1OC)N(C)[C@@H]1[C@@](O)(C(=O)OC)[C@H](OC(C)=O)[C@]4(CC)C=CCN5CC[C@]31[C@@H]54)C2`, for which the Potency is 26.4 nM (active).

Turning to `CN1CCN(Cc2ccc(NC(=O)Nc3ccc(Oc4cc(NC(=O)C5CC5)ncn4)cc3)cc2C(F)(F)F)CC1`, the Potency is 148 nM (active).

For `C=CC(=O)Nc1cc2c(Nc3ccc(F)c(Cl)c3)ncnc2cc1OCCCN1CCOCC1`, the Potency was 1870 nM (active).

As for `CC(C)c1ccc(Cn2ccc3c4c(N)nc(NC5CC5)nc4ccc32)cc1`, the Potency is 2350 nM (active).

For the compound `COCCOc1ccc2c(c1)ncn2-c1ccc2cccc(N3CCC(N)CC3)c2n1`, the Potency was 372 nM (active).

Turning to `Cc1ccc(-c2ncn(-c3ccc(Nc4nccc(-c5cccc(N6CCOCC6)c5)n4)cc3)n2)cn1`, the Potency is 372 nM (active).

Turning to `CC[C@@]1(O)C(=O)OCc2c1cc1n(c2=O)Cc2cc3cc(O)ccc3nc2-1`, the Potency is 264 nM (active).

In the case of `c1cc(-c2cnn3cc(-c4ccc(OCCN5CCCCC5)cc4)cnc23)ccn1`, the Potency is 3320 nM (active).

Turning to `CC(C)c1cnn2c(NCc3ccccc3)cc(N[C@@H](CO)[C@H](O)CO)nc12`, the Potency was 235 nM (active).

As for `C[C@@H](Oc1cc(-c2cnn(C3CCNCC3)c2)cnc1N)c1c(Cl)ccc(F)c1Cl`, the Potency was 6620 nM (active).

On to `COc1cccc2nc(-c3cccs3)nc(NN3C(=O)C=C(C)C3=O)c12`, for which the Potency was 418 nM (active).
